Experimental data taken from PubChem BioAssay AID2688 (National Center for Advancing Translational Sciences (NCATS), 2010).
The list shows a part of the results. Results filed as inconclusive are left out. Active and inactive are the calls of the source.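 The calls were made as follows: active = compounds whose IC50 for blocking JMJD2E demethylation is below 100 µM; inconclusive = dose dependent effect but IC50 above 100 µM; inactive = the rest.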

target: Lysine-specific demethylase 4E (Homo sapiens) (UniProt B2RXH2); test: MALDI-TOF-MS Assay for Inhibitors of Human Jumonji Domain Containing 2E (JMJD2E); details: recombinant JMJD2E demethylation
Excerpt: The fine interplay among methylation states of several lysine residues on the tails of histone proteins is a major determinant of the transcriptional state of the associated DNA coding regions and is commonly referred to as the histone code. Histone lysine demethylases catalyze the removal of methyl groups from methylated lysine sidechains on histones H3 and H4, thus antagonizing the reactions catalyzed by histone lysine methyltransferases. […] In search for novel inhibitors of JMJD2E demethylase, a member of the largest set of histone demethylases belonging to the Fe(II) and 2-oxoglutarate oxygenase (2OG) superfamily, we performed a quantitative high-throughput screen (Inglese 2006). See AID 2147 for details on the primary screen. […]
For the MS assays, JMJD2E (2 uM), FAS (10 uM) and SA (100 uM) in HEPES buffer, 50 mM, pH 7.5, were incubated with inhibitor (stock solutions in DMSO, final in-assay concentration varied, but final DMSO concentration was 5% of assay mix) for 15 min at room temperature. […] The relative intensities of different methylation states observed in the mass spectra were then used to calculate percentage demethylation, and IC50s were calculated from the variation in percentage demethylation at different inhibitor concentrations.

Lysine-specific demethylase 4E (Homo sapiens), sequence (B2RXH2 1-337 limits assumed): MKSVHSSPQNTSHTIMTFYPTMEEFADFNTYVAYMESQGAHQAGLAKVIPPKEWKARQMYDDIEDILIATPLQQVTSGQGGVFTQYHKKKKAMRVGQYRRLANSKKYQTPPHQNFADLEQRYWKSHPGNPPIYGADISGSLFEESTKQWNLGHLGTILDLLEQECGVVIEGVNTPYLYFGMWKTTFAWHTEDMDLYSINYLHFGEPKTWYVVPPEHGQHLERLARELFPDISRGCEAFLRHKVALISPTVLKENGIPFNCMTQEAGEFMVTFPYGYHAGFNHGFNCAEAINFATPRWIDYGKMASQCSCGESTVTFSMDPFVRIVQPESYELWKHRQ

SMILES	Potency
Nc1ccc(Nc2cc(O)c3ncccc3c2)cc1	20.2 µM (active)
Oc1ccc(/C=C/c2c(F)cccc2F)c2cccnc12	89.6 µM (active)
